The nature of the assay: JC-1 mitochondrial potential readout, lung cancer cells – cell-based, A549, JC-1 fluorescence, basal, 24 h, 100 nL, profiling panel (AID 1138).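 Also: A549 lung adenocarcinoma cells under basal conditions with no added stimulus; test concentration not given here.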 The following applies: higher = more signal.
As to `Cc1cc2c(c(=O)o1)[C@H](O)[C@H]1O[C@H]1C2=O`, the z-score is -1.23. Take `COc1ccc(COC(=O)NN=C2C[C@@H](O)[C@@H](O)[C@@H]3[C@@H]4C(=O)N(c5ccc(F)cc5F)C(=O)[C@@H]4CC[C@@H]23)cc1`: the z-score was -0.604. The result for `CO[C@@H]1COC(=O)CCC[C@@H](C)[C@H](OC)COC(=O)CCC[C@H]1C` reads -0.598; that for `O=C1C[C@@H](O)[C@@H](O)[C@@H]2[C@@H]3C(=O)N(Cc4ccc5c(c4)OCO5)C(=O)[C@@H]3CC[C@@H]12`, 0.481; that for `CC=CC1=C(CO)[C@H](O)[C@H]2O[C@H]2[C@H]1O`, -0.565. The result for `CC(C)[C@H](NC(=O)OC(C)(C)C)[C@@H](O)CC(=O)OC(C)(C)C` reads -1.25; that for `CO[C@H]1COC(=O)[C@@H]2CCCN2C(=O)CC=C[C@@H](C)[C@H](OC)COC(=O)CC=C[C@@H]1C`, 1.59. The compound `COC(=O)[C@H](C)NC(=O)CCC1CC(OC(=O)NCCc2ccc(F)cc2)CC2(CCCC(COC(=O)NCCc3ccc(Cl)cc3)O2)O1` (some centres not stated) came in with a z-score of 0.994.

In turn, `CC(C)=CCCC(C)=CCON=C1[C@H]2CCn3c(=O)n(C)c(=O)n3[C@H]2[C@H](O)[C@@H]2O[C@H]12` registered a z-score of 0.637. Next, `O=C(NN=C1C[C@@H](O)[C@@H](O)[C@@H]2[C@@H]3C(=O)N(c4cccc(Oc5ccccc5)c4)C(=O)[C@@H]3CC[C@@H]12)OCc1ccccc1`: -0.0675; `CC(=O)OC[C@H]1O[C@H](C#CCCCc2ccccc2)C=C[C@@H]1OC(C)=O`: -0.264; `CC(CCN1CCc2nc(-c3ccccc3)c(-c3ccccc3)cc2C1)=NO[C@H](C)c1cn([C@@H]2COC[C@H]2O)nn1`: 1.17.

(Values after PubChem BioAssay.)
